Measured potencies and affinities stand elsewhere. Results filed as inconclusive are left out. Unmarked numbers belong to inactive results.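 The calls were made as follows: active = signal loss with fitted half-maximal concentration at or below twice the top valid tested dose in every test run; inconclusive = runs disagree, flat 30 to 70% signal loss, or poor fit; inactive = all runs flat, opposite direction, or potency beyond limit.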
Assay: HEK293T cytotoxicity, dose response, cytotoxicity control for miR-122 modulator project, cell-based, inhibitor set, cherry-pick, set 2 (AID 720697);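 also: 0% = median of neutral control wells and -100% = MG132 positive control wells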
Conditions: HEK293T viability, CellTiter-Glo luminescence, 48 h; series mostly up to 26 µM; activity change, negative = cytotoxicity: at the top concentration

SMILES | activity change, negative = cytotoxicity
CC(C)OCCCNC(=O)c1ccncc1 | 79.6%
COCCN(C[C@@H]1[C@H](c2ccccc2)[C@@H](CO)N1C(=O)C1CCC1)C(C)=O | 134% [at 23.5 µM]
COC(=O)C[C@@H]1CC[C@@H]2[C@@H](COc3ccc(NC(=O)c4cscn4)cc3C(=O)N2C)O1 | 139%
CN1C(=O)c2cc(NC(=O)c3ccc(F)cc3)ccc2OC[C@@H]2O[C@@H](CC(=O)O)CC[C@@H]21 | 121%

From PubChem BioAssay AID720697 (Broad Institute, 2013)
